Compound activity from PubChem.
In the library only some 3.6% were active in any assay of this set; here they are far more common.
A549 viability – counter-screen for Nrf2 inhibitors: cytotoxicity in A549 cells; A549 ARE-Fluc cells, CellTiter-Fluor viability, 18-24 h; Potency, µM (highest dose often 46 µM), most hits filed as inhibitors; 390,000 compounds, 0.16% hits; AID 504648
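A549 ARE_Fluc cells in 5% FBS OPTI-MEM were exposed to compounds in concentration-response for 18-24 h at 37 deg C. Viability was read by CellTiter-Fluor fluorescence (Ex 405/Em 525) after 30 min, before the luciferase read.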
HepG2 tox – HepG2 cytotoxicity, counter-screen for TGF-b inhibitors; Potency, µM (titrated, usually from 46.1 µM), hits mostly cytotoxic; HepG2 CAGA-GFP viability, ATP luminescence, 18 h; 410,000 compounds, 0.76% hits
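CellTiter-Glo luminescence gave cytotoxicity after 18 hours at 37 degrees C. The cells were HepG2 CAGA-GFP in 1% FBS DMEM, stimulated with 500 pg/mL TGF-beta after compound addition. %Activity was normalised to no-cell wells (complete cell-killing) and DMSO (no toxicity), and curves were fitted and classified.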
Nrf2 activator – activates Nrf2 signaling. AREc32 ARE-luciferase reporter (MCF7-derived line), luminescence, 24 h. Potency, µM (doses to about 46.1 µM), most hits filed as activators. 410,000 compounds, 0.31% hits. AID 624171; note: nearly all actives have a fitted effect of over 65% in size
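ARE activation measured as luciferase luminescence (Steady-Glo, 30 min RT) in AREc32_Fluc cells after 24 hr compound exposure at 37 deg C, 5% CO2; cells seeded overnight at 1000/well in OPTI-MEM, 5% FBS.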
Nrf2 block – blocks Nrf2 signaling; A549 ARE-Fluc reporter, luciferase luminescence, 18-24 h; Potency, µM (series often up to 46 µM), most hits filed as inhibitors; 360,000 compounds, 2.1% hits; AID 504444; note: nearly all actives have a fitted effect of over 60% in size
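Nrf2 activity is the BugLite luminescence, read 15 min after reagent at room temperature, following CellTiter-Fluor cytotoxicity readout (30 min, 37C). Compound titrations were applied for 18-24 h to 5000 A549 ARE_Fluc cells/well in 5% FBS OPTI-MEM.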
TGFb inhibitor – blocks TGF-b signaling. HepG2 CAGA-GFP TGF-b/SMAD3 reporter, GFP fluorescence, 18 h; TGF-beta stimulated, 500 pg/mL final. Potency, µM (series often up to 46.1 µM), usual class: inhibitors. 410,000 compounds, 1.2% hits. AID 588855; note: nearly all actives have a fitted effect of over 65% in size
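HEPG2 CAGA-GFP reporter cells (1000/well, DMEM with 1% FBS) received compounds, then recombinant TGF-beta at 500 pg/mL final for 18 hours at 37 degrees C. Per-cell GFP summed per well was normalised to unstimulated and stimulated DMSO controls before curve fitting.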
Hits are given with their value; [ ] = remark or other dose. Calls come from the whole dose curve; as a rule, active = well fitted curve in the direction sought with a large enough effect; inconclusive = small, poorly fitted or top-dose-only effect, or another doubt; inactive = no such curve, though single readings can be large; an effect the other way counts as inactive or inconclusive.

Screening CCCCCC[n+]1ccccc1/C=C/c1ccc(N(C)C)cc1 returned HepG2 tox inactive, Nrf2 activator inactive and TGFb inhibitor inactive.
`CCc1ccccc1S(=O)(=O)Cc1ccc(C(=O)NCCc2ccc(Cl)cc2)o1` gave A549 viability inconclusive, HepG2 tox inactive, Nrf2 activator inactive, Nrf2 block 23.1µM and TGFb inhibitor 11.2µM.
For N#Cc1cc(Oc2cccc3cccnc23)c(-n2nnc3ccccc32)cc1C#N the results were A549 viability inactive, HepG2 tox inactive, Nrf2 activator inactive and TGFb inhibitor 6.31µM.
Cc1ccc2c(Cl)cc(Cl)c(OCC(=O)Nc3cc(S(=O)(=O)N(C)C)ccc3C)c2n1 was read as A549 viability inactive, HepG2 tox inactive, Nrf2 activator inactive, Nrf2 block 14.6µM and TGFb inhibitor inactive.
`COc1ccc(/C=C(/C#N)C(=O)Nc2ccccc2C)cc1C(=O)O` gave A549 viability inactive, HepG2 tox inactive, Nrf2 activator inactive, Nrf2 block inactive and TGFb inhibitor inactive.
`O=C(C[C@H]1C/C=C\C[C@@H](Cc2ccc(F)cc2)C(=O)O[C@H](c2ccccc2)CNC1=O)NCCO` gave A549 viability inactive, HepG2 tox 13µM, Nrf2 activator inactive, Nrf2 block inactive and TGFb inhibitor inactive.
For COc1ccccc1CCN1CCCC(CN(C)CC(C)(C)CO)C1 (centres undefined) the results were A549 viability inactive, HepG2 tox inactive, Nrf2 activator inactive, Nrf2 block inactive and TGFb inhibitor inactive.
Screening CCCS(=O)(=O)N1CCN(c2cc3c(cc2[N+](=O)[O-])n(C)c(=O)n3C)CC1 returned A549 viability inactive, HepG2 tox inactive, Nrf2 activator inactive, Nrf2 block 12µM and TGFb inhibitor inactive.
Screening CC(=O)NC(c1cc(Cl)c2cccnc2c1O)C(C)C (centres undefined) returned A549 viability inactive, HepG2 tox inactive, Nrf2 activator inactive, Nrf2 block 20.6µM and TGFb inhibitor 6.31µM.
For CC(C)NC(=O)c1ccc(-n2c(-c3ccccc3)cc3c2CCCCC3)cc1 the results were A549 viability inactive, HepG2 tox inactive, Nrf2 activator 12.6µM, Nrf2 block inconclusive and TGFb inhibitor inactive.
Oc1ccccc1C1NN=C(c2ccccc2)S1 (centres undefined) was read as A549 viability inactive, HepG2 tox inactive, Nrf2 activator 7.1µM, Nrf2 block inconclusive and TGFb inhibitor inactive.
Screening COc1ccccc1NC(=O)CN(c1ccc([N+](=O)[O-])cc1)S(=O)(=O)c1ccccc1 returned A549 viability inactive, HepG2 tox inactive, Nrf2 activator inactive, Nrf2 block inactive and TGFb inhibitor inactive.
Screening COc1ccccc1NC(=O)c1sc(Cl)nc1C returned A549 viability inactive, HepG2 tox inactive, Nrf2 activator 11µM, Nrf2 block inactive and TGFb inhibitor inactive.
`COc1ccc2oc3cc(C)[n+]([O-])c(-c4ccc(Br)cc4)c3c2c1` gave A549 viability inconclusive, HepG2 tox inactive, Nrf2 activator inactive, Nrf2 block 23µM and TGFb inhibitor inactive.
For CCn1c(SCC(=O)c2cccs2)nnc1-c1cccs1 the results were A549 viability inactive, HepG2 tox inactive, Nrf2 activator 22.4µM, Nrf2 block inconclusive and TGFb inhibitor inactive.
`CCOCCCNC(=S)Nc1cc(OCC)c(NC(=O)c2ccco2)cc1OCC` gave A549 viability inactive, HepG2 tox inactive, Nrf2 activator inactive, Nrf2 block inactive and TGFb inhibitor inactive.
`O=[N+]([O-])c1ccc(COc2ccc(-c3[nH]ncc3-c3ccc(Cl)cc3)c(O)c2)cc1` gave A549 viability inactive, HepG2 tox inactive, Nrf2 activator inactive, Nrf2 block inconclusive and TGFb inhibitor inconclusive.
Screening CN(Cc1nc2ccccc2c(=O)[nH]1)Cc1nc2ccsc2c(=O)[nH]1 returned A549 viability inactive, HepG2 tox inactive, Nrf2 activator inactive, Nrf2 block inconclusive and TGFb inhibitor inactive.
For O=C(NCCc1ccc(Cl)cc1)c1ccc(CS(=O)Cc2ccc(Cl)cc2)o1 (centres undefined) the results were A549 viability inconclusive, HepG2 tox inactive, Nrf2 activator inactive, Nrf2 block 25.9µM and TGFb inhibitor inconclusive.
`CCCNC(=O)C1(C)CCN(Cc2cc(C(F)(F)F)ccc2Cl)C1` (centres undefined) gave HepG2 tox inactive, Nrf2 activator inactive[9.22 µM] and TGFb inhibitor inactive.
Screening CS(=O)(=O)c1ncc(Cl)c(C(=O)N(Cc2ccc(Cl)cc2)Cc2ccco2)n1 returned A549 viability inconclusive, HepG2 tox 3.2µM, Nrf2 activator inactive, Nrf2 block 23µM and TGFb inhibitor 5µM.
Screening CC1CN(C(=O)CCC(=O)NCc2cccc(Cl)c2)c2ccccc2S1 (centres undefined) returned A549 viability inactive, HepG2 tox inactive, Nrf2 activator inactive and Nrf2 block inactive.
CC(=O)N1CCN(C(=O)CNc2cc(C(F)(F)F)ccc2OCC(F)(F)F)CC1 was read as A549 viability inactive, HepG2 tox inactive, Nrf2 activator inactive, Nrf2 block inactive and TGFb inhibitor inactive.
`COc1ccc(NC(=O)Cn2nc(SC)c(S(=O)(=O)c3ccc(C)cc3)c2N)cc1OC` gave A549 viability inactive, HepG2 tox inactive, Nrf2 activator inactive, Nrf2 block inconclusive and TGFb inhibitor inconclusive.
`COc1ccc(-c2nn(-c3ccccc3)cc2/C=C2/SC(=S)N(CCC(=O)O)C2=O)cc1` gave A549 viability inconclusive, HepG2 tox inactive, Nrf2 activator inactive, Nrf2 block 23µM and TGFb inhibitor inactive.
Screening CCCCc1ccc(C2C3=C(CC(C)(C)CC3=O)NC3=C2C(=O)c2ccccc23)cc1 (centres undefined) returned A549 viability inconclusive, HepG2 tox inactive, Nrf2 activator inactive, Nrf2 block inconclusive and TGFb inhibitor inconclusive.
`Cc1cc(C)c(S(=O)(=O)c2ccccc2)c(OC(=O)c2c(Cl)cc(Cl)cc2Cl)n1` gave A549 viability inconclusive, HepG2 tox inactive, Nrf2 activator inactive, Nrf2 block 16.4µM and TGFb inhibitor inactive.
Screening O=C(OC1CCOC1=O)c1ccc(N2CCCC2)c([N+](=O)[O-])c1 (centres undefined) returned A549 viability inactive, HepG2 tox inactive, Nrf2 activator inactive, Nrf2 block inactive and TGFb inhibitor inactive.
`CC[n+]1c(/C=C/c2ccc(OC(C)=O)c(OC)c2)ccc2ccccc21` gave A549 viability 20.6µM, HepG2 tox inactive, Nrf2 activator inactive, Nrf2 block inconclusive and TGFb inhibitor inactive.
For COc1ccc(N2CC(NC(=O)Cc3cccs3)CC2=O)cc1OC (centres undefined) the results were A549 viability inactive, HepG2 tox inactive, Nrf2 activator inactive and TGFb inhibitor inactive.
Screening CCCCn1c(=O)[nH]c(=O)c2c1nc(-c1ccc(-c3ccc(F)cc3)o1)n2C returned A549 viability inactive, HepG2 tox inactive, Nrf2 activator inactive, Nrf2 block inactive and TGFb inhibitor inactive.
`CC(=O)c1cccc(NC(=O)CC2SC(N3CCCCC3)=NC2=O)c1` (centres undefined) gave A549 viability inactive, HepG2 tox inactive, Nrf2 activator inactive and TGFb inhibitor inconclusive.
